Source: PubChem
cardiac RTF act: increases calcium sensitivity of human cardiac regulated thin filaments; P19429+P45379; IANBD-labeled TnC RTF fluorescence at EC20 calcium; 0% EC20 calcium, 100% full calcium; activation, % at 7.2 µM; hit rate 0.24% among 340,000; AID 493008;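 active = activation above the mean over all tested compounds plus 3 SD, cut at about 30% in these data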;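 also: rise in fluorescence read as greater calcium sensitivity of cardiac thin filaments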
Cardiac RTF inh: cardiac RTF calcium desensitization; inhibition, % at 7.15 µM; AID 493244; IANBD-labeled cardiac RTF, Ca2+ fluorescence; hit rate 0.12% among 340,000; P19429+P45379;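 active = inhibition above the mean inhibition of all tested compounds plus 3 SD, cut at about 17% in these data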;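 also: assay run at fixed EC70 calcium of 1.6 mM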
LANA DNA inh: blocks KSHV LANA C-terminal domain binding to DNA | MBP-C-LANA/FAM-LBS DNA binding, fluorescence polarization | inhibition, % at 9 µM | hit rate 0.078% among 340,000;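 active = highest replicate inhibition at or above 60% at 9 µM, even if other replicates fall short; inactive = all replicates below 60% inhibition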
LANA-H2A inh: blocks KSHV LANA binding to histone H2A/H2B | Q9QR71 | inhibition, % (no concentration beside the values) | cell-free LANA-H2A/H2B peptide, fluorescence polarization | hit rate 0.6% among 320,000; in the data active = inhibition mostly above about 10%, no sharp cut-off; inactive = mostly below about 6.7%
Keap1-Nrf2 PPI: inhibitors of human Keap1-Nrf2 protein-protein interaction; Q14145; Keap1 Kelch-Nrf2 peptide fluorescence polarization, 1536-well; inhibition, % at 9.4 µM; hit rate 0.15% among 340,000; in the data active = inhibition above about 12%;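 also: human Keap1 Kelch domain with fluorescein labeled Nrf2 9mer peptide probe; higher means more block of Keap1 binding to Nrf2 peptide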
Target sequence (Q14145 whole entry, looked up, the tested form may be a part): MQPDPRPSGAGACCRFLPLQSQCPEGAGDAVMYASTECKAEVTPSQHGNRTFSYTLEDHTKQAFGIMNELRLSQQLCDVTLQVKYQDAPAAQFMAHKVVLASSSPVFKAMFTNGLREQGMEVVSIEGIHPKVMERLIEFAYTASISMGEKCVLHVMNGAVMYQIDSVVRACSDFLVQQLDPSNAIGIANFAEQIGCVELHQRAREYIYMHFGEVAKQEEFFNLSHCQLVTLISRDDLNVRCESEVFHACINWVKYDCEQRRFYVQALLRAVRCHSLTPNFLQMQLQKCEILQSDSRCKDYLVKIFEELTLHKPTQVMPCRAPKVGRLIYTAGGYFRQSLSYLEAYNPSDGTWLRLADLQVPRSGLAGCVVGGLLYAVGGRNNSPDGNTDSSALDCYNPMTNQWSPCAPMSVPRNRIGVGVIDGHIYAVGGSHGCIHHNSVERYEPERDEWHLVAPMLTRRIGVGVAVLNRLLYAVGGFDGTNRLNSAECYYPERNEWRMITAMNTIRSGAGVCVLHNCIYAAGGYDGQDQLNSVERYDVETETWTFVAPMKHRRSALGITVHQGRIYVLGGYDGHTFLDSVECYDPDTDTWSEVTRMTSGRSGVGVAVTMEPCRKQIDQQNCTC
E coli Lon inh: inhibits E. coli Lon protease; P0A9M0; purified E. coli Lon protease, fluorescence polarization; inhibition, % at 7.94 µM; hit rate 0.42% among 360,000; AID 602123; in the data active = inhibition above about 13%, passing the limit was not always enough
Hits are given with their value; . = inactive; / = not tested or not shown; + = active, no number. In the library only some 1.3% were active in any assay of this set; here they are far more common.

SMILES	cardiac RTF act	Cardiac RTF inh	LANA DNA inh	LANA-H2A inh	Keap1-Nrf2 PPI	E coli Lon inh
O=C(NCCCN1CCOCC1)c1cccc(S(=O)(=O)Nc2cc(Cl)ccc2Cl)c1	.	.	.	.	.	.
N#CC1=C(N)C(C#N)(C#N)[C@H](c2ccoc2)[C@H]2CN(Cc3ccccc3)CC=C12	31	.	.	23	.	.
O=C(CSc1nnc(-c2ccccc2Br)o1)N1CCOCC1	.	.	.	20	.	.
Cc1cc(NC(=O)CSc2nc3c(cc2C#N)CCC3)no1	.	.	.	.	.	.
Cc1ccc(Nc2nnc(SCC(=O)NC(Cc3c[nH]c4ccccc34)C(=O)O)s2)cc1 (stereo unspecified)	.	.	.	.	.	.
COc1ccc(C(=O)NC2CCN(S(=O)(=O)c3ccccc3)CC2)cc1	.	.	.	.	.	.
CN1CC=C2C(C#N)=C(N)C(C#N)(C#N)C(c3cccc(Cl)c3Cl)C2C1 (stereo unspecified)	.	.	.	.	.	.
CCOC(=O)c1c(C)oc2c1C(=O)c1ccccc1C2=O	.	.	.	.	.	.
O=c1oc2c(O)c(O)cc3c(=O)oc4c(O)c(O)cc1c4c23	.	102	127	.	.	.
O=C(Cc1cccc2ccccc12)Nc1ccccc1	.	.	.	.	.	.
O=C(/C=C/c1ccccc1)/C=C/c1ccccc1	.	.	.	.	.	.
O=C(Cc1ccc(Cl)cc1)N1CCc2ccccc2C1	.	.	.	20	.	.
CC(C(=O)Oc1ccc2c(c1)OCO2)N1C(=O)c2ccccc2C1=O (stereo unspecified)	/	/	/	20.9	/	/
N#C/C(=C\c1cc2c(cc1Br)OCO2)c1ccc(C(=O)O)cc1	.	.	.	.	.	.
Cc1oc(/N=C/c2ccccc2O)c(C#N)c1C	.	.	.	.	.	.
CCN(CC)S(=O)(=O)c1ccc2oc(SCC(=O)Nc3cc(C)on3)nc2c1	.	.	.	99	.	.
Cc1cccc(N2C(=O)C(O)=C(C(=O)c3cccs3)C2c2ccc(F)cc2)n1 (stereo unspecified)	.	.	.	.	.	.
O=C1Nc2ccc3sc4ccccc4c3c2C1=O	/	/	/	.	/	.
CC(C)N(Cc1nccn1C)C(=O)CC1C(=O)NCCN1Cc1ccccc1C(F)(F)F (stereo unspecified)	.	.	.	13.3	.	.
O=C(CN(C(=O)c1csnn1)c1cccc2ccccc12)NCc1ccccc1	.	.	.	.	.	.
O=C1/C(=C/c2ccco2)SC(=S)N1c1cccnc1	.	.	72	/	.	.
FC(F)c1nc2ccccc2[nH]1	.	.	.	.	.	.
CC(C)C[C@H](NC(=O)NC(C)C)C(=O)O	.	.	.	16	.	.
O=C(NN1S(=O)(=O)c2ccccc2S1(=O)=O)c1ccc(Br)cc1	.	.	.	.	.	.
CN(C)S(=O)(=O)c1cccc(NC(=O)CCc2c[nH]c3ccccc23)c1	.	.	.	+	.	.
SMILES	cardiac RTF act	Cardiac RTF inh	LANA DNA inh	LANA-H2A inh	Keap1-Nrf2 PPI	E coli Lon inh
COc1ccc(S(=O)(=O)N2CCC(Nc3ccccc3Cl)CC2)cc1	.	.	.	38	.	.
Cc1cccc2c1cnn2C(=O)Nc1ccccc1Cl	.	.	.	.	.	.
O=C(C[C@@H]1C/C=C\C[C@@H](NC(=O)OCC2c3ccccc3-c3ccccc32)C(=O)OCCNC1=O)N[C@@H](CO)Cc1ccccc1	.	.	.	+	.	.
CC(C)/C=C1\CC/C(=C\c2ccc(N(C)C)cc2)C1=O	64	.	.	/	.	.
CC(NC(=O)OC(C)(C)C)C(=O)NC(CCC(=O)OCc1ccccc1)C(N)=O (stereo unspecified)	.	.	.	.	.	.
COC(=O)C1CN(C(=O)COc2ccccc2)c2ccccc2O1 (stereo unspecified)	.	.	.	.	.	.
CC(C)NC(=O)/C(C#N)=C\c1ccc(N(C)C)o1	63.6	.	.	.	.	.
Cc1ccc(C(=O)N/C(=C/c2cccnc2)C(=O)N2CCCCCC2)cc1	.	.	.	.	.	.
CCc1ccc2oc(=O)cc(CN3CCC(C)CC3)c2c1	.	.	.	20.6	.	.
O=C1c2cccc3cccc(c23)C(=O)N1CCCN1CCN(c2ccc(F)cc2)CC1	.	.	.	.	.	.
CN(CCOC(=O)CN1C(=O)c2ccccc2C1=O)C1=NS(=O)(=O)c2ccccc21	/	/	/	.	/	/
COc1ccc(N(CC(=O)Nc2cccc(N(C)S(C)(=O)=O)c2)S(=O)(=O)c2ccc(F)cc2)cc1	.	.	.	152.2	.	.
CC(C)CCNC(=O)CN(Cc1ccc(F)cc1)C(=O)CCC(=O)Nc1ccccn1	.	.	.	.	.	.
CCOC(=O)CN1C(=O)S/C(=C/c2ccc(N3CCCCC3)o2)C1=O	70	.	.	.	.	.
Cc1cc(C)nc(SCC(=O)NNC(=O)c2cccs2)n1	.	.	.	.	.	.
CCN(CC)c1ccc(/C=C(/C#N)C(=O)NC(C)C)o1	71.5	.	.	.	.	.
COC(=O)[C@@]1(Cc2ccc(F)cc2)[C@H]2c3cc(C(=O)N4CCCC4)n(CCc4ccccn4)c3C[C@H]2CN1C(=O)c1ccccc1	/	/	/	17.9	/	/
COc1ccc(NC(=O)CO/N=C/C(=O)Nc2ccccc2C)c([N+](=O)[O-])c1	.	.	.	.	.	.
CN1CCN(NC(=O)c2cccc(C(F)(F)F)c2)CC1	.	.	.	.	.	.
CCOc1ccc(C=NNc2ccc(S(=O)(=O)Nc3ccccc3C(=O)O)cc2[N+](=O)[O-])cc1	.	.	.	.	.	.
CCCN(CC(=O)Nc1ccccc1C)C(=O)Cc1c(C)nc2ccccc2c1C	.	.	.	139.7	.	.
Cc1cc(N2CCCC2)ccc1/C=C1/C(=O)N(C)C(=S)N1C	.	.	.	.	.	.
Cc1ccc(C)c(N2CCN(C(=O)CN3C(=S)NC(C)(C)CC3C)CC2)c1 (stereo unspecified)	31	.	.	.	.	.
O=c1[nH]c(=S)[nH]c2nc(-c3ccccc3)cnc12	.	.	.	.	.	.
CCN(CC)c1ccc(CN2CCC(C(=O)NCc3ccc(C)cc3)CC2)cc1	.	.	.	.	.	.
Cc1ccc(NC(=O)C(=O)Nc2ccc(C)cn2)nc1	.	.	.	.	.	.
CCCN(CC(=O)Nc1ccccc1C)C(=O)Cc1c[nH]c2ccccc12	.	.	.	/	.	.
